Assay outcomes: PubChem, several laboratories
The sample as a whole holds a higher share of hits than the screen did.
Mac1 fbg inh – inhibitors of CD11b/CD18 adhesion to fibrinogen, primary screen, K562 cells, luminescence. ATPlite luminescence; Mn2+ added to activate the integrin. AID 1497, 2009. Integrin beta-2 (Homo sapiens) + Integrin alpha-M (Homo sapiens), P05107+P11215. inhibition, % at 10 µM. hit rate 0.54% among 93,000;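 active = primary inhibition of 50% or more at 10 µM, then 40% or more on retest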
Ecoli WT expand – growth inhibitors of wild-type E. coli, primary screen, strain BW25113, expanded library, OD600. OD600 absorbance. growth inhibition, % at 100 µM. hit rate 0.15% among 98,000;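 active = growth inhibition above about 50% at one test dose, limit read from the data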;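 also: growth measured after 20 h incubation at 37 °C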
CD11b adhes enh – enhancers of CD11b/CD18 adhesion to fibrinogen, primary screen, K562 cells, luminescence | activation, % at 10 µM | hit rate 0.07% among 93,000 | Integrin beta-2 (Homo sapiens) + Integrin alpha-M (Homo sapiens), P05107+P11215 | AID 1499, 2009 | ATPlite luminescence;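 active = 10 µM primary screen giving 50% or more activity, confirmed by 40% or more on retest at that dose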
Cav3 T inh – Cav3.2 calcium influx blockers – cell-based, Fluo-4 calcium fluorescence, FDSS, MLSMR library, primary screen. Voltage-dependent T-type calcium channel subunit alpha-1H (Homo sapiens), O95180. Cav3.2-expressing cells; stronger effect = lower value. B-score at 10 µM. hit rate 4% among 100,000. AID 449739, 2010;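 active = single-dose well whose peak fluorescence ratio is a statistical outlier from its plate by either plate-standardised score or position-corrected B-score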
Starred values were filed as active, the others as inactive; / = no result given.

SMILES	Mac1 fbg inh	Ecoli WT expand	CD11b adhes enh	Cav3 T inh
O=C(CCc1nc(-c2ccccc2)c(-c2ccccc2)o1)OCc1ccc(Cl)cc1	/	-1.0	/	-4.31*
CCOC(=O)C(NC(=O)c1ccc(Cl)cc1Cl)(Nc1ccc(C)cc1)C(F)(F)F (centres undefined)	/	2.0	/	/
COc1ccc(-c2c[n+]3c(n2-c2ccccc2)CCCCC3)cc1	22.6	/	0.8	/
COc1ccc(Cc2nc(C(=O)NCc3ccccc3OC)cs2)cc1	/	-13.0	/	-6.73*
O=Nc1c(O)n(Cc2cccc(Cl)c2)c2ccccc12	-5.3	28.0	8.0	-4.4*
Cc1cc(C)cc(NC2=NC3(CCCCC3)N=C(N)N2)c1	8.0	6.0	-2.3	-0.468
CCN(CC)c1ccc2cc(C=O)c(=O)oc2c1	16.0	8.0	-9.6	-9.02*
CC[C@H](C)[C@@H](C(=O)N1CCNCC1)n1cc([C@@H](N)CO)nn1	/	/	/	0.0716
C=CCN(C(=O)c1cccc(S(=O)(=O)N2CCN(C)CC2)c1)c1nc(-c2ccccc2)cs1	26.0	1.0	-1.8	/
Cc1occc1-c1nnc(SCC(=O)NCCc2ccccc2)n1Cc1ccccc1	6.7	6.0	-1.1	-4.96*
O=C(Nc1ccc2c(c1)OCCO2)C1CCN(C(=O)c2ccc(Br)cc2)CC1	37.5	10.0	1.3	-0.0125
CCOC(=O)c1c(C)nc2c(c1-c1cc(OC)ccc1OC)C(=O)c1ccccc1-2	-51.1	-8.0	3.7	0.382
CC(C(=O)Oc1ccc2c(c1)OCO2)N1C(=O)c2ccccc2C1=O (centres undefined)	1.1	3.0	0.0	-3.63*
COc1ccc(CCNC(=O)NC23CC4CC(CC(C4)C2)C3)cc1	-4.2	-7.0	-1.5	0.577
CC(C)(C)NS(=O)(=O)c1ccc(CCC(=O)Nc2cc(Cl)ccc2Oc2ccccc2)cc1	17.1	-9.0	-1.1	-5.31*
COc1c(S(=O)(=O)N2CCN(c3ccc(F)cc3)CC2)ccc(Cl)c1Cl	-21.4	-11.0	-0.9	-1.93
Cc1c(-c2ccccc2)oc2c(C(=O)N3CCN(c4ccc([N+](=O)[O-])cc4)CC3)cccc2c1=O	19.6	/	2.3	/
N#CC1=C(N)c2ccccc2CC12CCCCC2	2.7	11.0	-1.8	-2.16
Cc1ccc2nc(SCCCCOc3ccccc3)[nH]c2c1	/	-12.0	/	-6.25*
Cc1nc2c(cnn2-c2ccccc2Cl)c(=O)n1-c1ccc(C(C)C)cc1	-33.1	-6.0	0.6	-6.22*
CC(C)CC(=O)O/N=C1\C(=O)N(Cc2ccc(Cl)cc2)c2ccc([N+](=O)[O-])cc21	30.1	11.0	-10.4	-0.928
O=C(O)CC(Cc1ccccc1)c1ccc2c(c1)OCO2 (centres undefined)	33.2	0.0	1.3	/
Fc1ccc(NC(=S)Nc2ccc(F)c(Cl)c2)cc1Cl	91.8*	89.0*	-6.7	-4.1*
Cc1ccc2nc(-c3ccc(S(=O)(=O)N4CCOCC4)cc3)cn2c1	0.2	0.0	4.2	0.302
CCOC(=O)C1=C(C)N(C)C(C)=C(C(=O)OCC)C1c1ccc(C(=O)OC)cc1	-1.2	-9.0	1.4	-7.01*
SMILES	Mac1 fbg inh	Ecoli WT expand	CD11b adhes enh	Cav3 T inh
O=C(NCc1ccc2c(c1)OCO2)c1ccc(CN2CCc3ccccc3C2)cc1	6.6	1.0	-2.6	-5.27*
Cc1noc(C)c1S(=O)(=O)N(CC(=O)N1CCCC1)c1ccc(C(C)C)cc1	-3.4	3.0	-6.6	-1.25
CCOc1ccc(Cl)cc1S(=O)(=O)N1CCN(c2ccc(C)c(C)c2)CC1	5.9	-9.0	3.3	-5.41
CCC(C)NC(=O)C(NS(=O)(=O)c1cccc2nsnc12)c1ccccc1 (centres undefined)	/	-1.0	/	/
O=C(c1ccc2c(c1)OCCO2)C1CCN(C(=O)c2ccc(F)c(F)c2)CC1	-1.1	4.0	0.1	-3.87*
Fc1ccc(CNC(=S)Nc2ccc(Cl)cc2)cc1	/	6.0	/	-4.33*
Cc1ccc(C(c2nnnn2C2CCCC2)N2CCN(c3nc4ccccc4s3)CC2)cc1 (centres undefined)	/	/	/	-8.07*
Cc1cc(C(F)(F)F)c(C#N)c(=O)[nH]1	/	/	/	0.489
COc1cccc(C2(CSc3nnc(-c4cc(OC)c(OC)c(OC)c4)o3)OCCO2)c1	5.8	-14.0	-5.5	/
O=S(=O)(NCCOc1ccc(F)cc1)c1ccc2c(c1)OCCO2	2.9	11.0	-1.4	-0.679
Cc1ccc(OCC(=O)N2CCN(c3nnc(-c4ccc(C)cc4)c4ccccc34)CC2)cc1	21.6	-9.0	-0.3	-7.45*
Cc1ccc(S(=O)(=O)Nc2nc3ccccc3nc2N2CCN(c3ccccc3F)CC2)cc1	65.6	-20.0	-6.8	-3.59*
Cn1cccc1Cc1nnc(SCC(=O)N2CCc3ccccc32)n1CCc1ccccc1	7.2	-14.0	-1.4	-8.7*
Cc1ccc(CN(C(=O)Cn2nnc3ccccc32)C(C(=O)NCc2ccco2)c2ccc(C)o2)cc1 (centres undefined)	/	/	/	-0.709
CCCCCn1c2nc3ccccc3nc2c2c(=O)n(CC3CCCO3)c(C)nc21 (centres undefined)	-4.0	/	11.0	/
C#C[C@]1(O)CC[C@H]2[C@@H]3CCc4cc(OC5CCCC5)ccc4[C@H]3CC[C@@]21C	/	/	/	-0.207
O=C(Nc1cccc2ccccc12)c1ccc(Cn2cc(Cl)cn2)cc1	-7.3	-7.0	-3.7	-3.87*
Nc1ccccc1C(=O)N(Cc1ccccc1)Cc1ccccc1	/	/	/	-5.75*
CCOc1ccc(-n2c(-c3ccc(OC)cc3)c[n+]3c2CCCCC3)cc1	99.8*	/	-6.6	/
CC(C)CN(CC(C)C)S(=O)(=O)N1CCC(C(=O)NCc2cccs2)CC1	-2.6	6.0	3.5	-3.73*
CCOC(=O)c1c(NC(=S)NC(=O)c2cnn(CC)c2)sc2c1CCC(C)C2 (centres undefined)	4.7	-12.0	157.2*	0.0844
CC(C)CC(c1nnnn1Cc1ccccc1)N1CCC(C(N)=O)CC1 (centres undefined)	/	/	/	0.588
COc1ccccc1NS(=O)(=O)c1cccc(C(=O)OCC(=O)Nc2cc(C)on2)c1	2.0	0.0	36.7	-4.75*
CCO/N=C(\C)c1c(O)c(CC)c(-c2ccccc2)n(-c2ccccc2)c1=O	/	/	/	-3.85*
COC(=O)c1ccc(OC)c(CSc2nnc(COc3ccc(Cl)cc3)o2)c1	24.6	-24.0	9.5	-5.76*
SMILES	Mac1 fbg inh	Ecoli WT expand	CD11b adhes enh	Cav3 T inh
C/C=C/C(=O)Nc1cccc(C2=NOC3(C2)C[C@@H](C(N)=O)N(C(=O)C(c2ccccc2)c2ccccc2)C3)c1 (some centres undefined)	/	/	/	0.0312
Cc1ccccc1NC(=O)/C(=C/c1ccccc1)c1ccccc1	/	1.0	/	-4.78*
Fc1ccc(Cn2c(SCc3ccc(F)c(F)c3)nnc2C(F)(F)F)cc1	/	28.0	/	-3.79*
Cc1ccc(CCNC(=O)C2CC(c3ccc(C(F)(F)F)cc3)=NO2)cc1 (centres undefined)	/	/	/	-0.42
CCOC(=O)c1sc(NC(=O)C(CC)OC(=O)C(CC(C)C)NC(=O)c2ccccc2)nc1C (centres undefined)	/	9.0	/	-4.04*
O=C(Nc1ccc(S(=O)(=O)Nc2ccccc2)cc1)C1COc2ccccc2O1 (centres undefined)	/	/	/	-3.83*
